One assay concerns TLK2. As to conditions: concentration: 1 μM, replicates: in singlicate, n = 1.
The next assay has as its system TNIK. As to conditions: concentration: 1 μM, replicates: in singlicate, n = 1.
Another assay relates to TNK1. Particulars: concentration: 1 μM, replicates: in singlicate, n = 1.
A further assay deals with TNK2. As to conditions: concentration: 1 μM, replicates: in singlicate, n = 1.
The next assay deals with TNNI3K. Particulars: concentration: 1 μM, replicates: in singlicate; n = 1.
The subject of the next assay is T1, TRKA.
T1 construct: gene NTRK1
Particulars: concentration: 1 μM, replicates: in singlicate; n = 1.

For a further assay, the system named is TRKB. Particulars: concentration: 1 μM, replicates: in singlicate, n = 1.
In a further assay the test system is T2, TRKC.
T2 construct: gene NTRK3
As to conditions: concentration: 1 μM, replicates: in singlicate, n = 1.

In the next assay the test system is TRPM6. As to conditions: concentration: 1 μM, replicates: in singlicate, n = 1.
In the next assay the test system is TSSK1B. Particulars: concentration: 1 μM, replicates: in singlicate; n = 1.

Here are results for 20 compounds from article PMC5540273 (PLoS ONE, 2017).

Several values for one entry are separate records, joined by “and”; a condition that tells them apart may be missing. Equal entries are not always repeated. Where two headings read alike, the source gives them in different places.
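Further: KINOMEscan kinase panel screen.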

On to `COc1ccc(Nc2ncc(C#N)c(Nc3ccccc3C(N)=O)n2)cc1N1CCN(C)CC1.Cl` [GSK1558669], for which the “%Inh” value came out at 99.6% in the assay on TLK2; 99.3% with TNIK; 100% with TNK1; 94.8% with TNK2; 82% in the assay on TNNI3K; 100% in the assay with TRKA. The “%Inh” value in the assay with TRKB is listed as 94.8%; in the assay with TRKC, 94.6%; with TRPM6, 46%; with TSSK1B, 89%.
Take `O=C(NCCCN1CCOCC1)c1cccc(Nc2nccc(Nc3ccc(Oc4ccccc4)cc3)n2)c1` [GW663929]: the “%Inh” value with TLK2 turned out to be 21%; in the assay on TNIK it was 3%; in the assay on TNK1 it was 66%; in the assay with TNK2, 19%; with TNNI3K, 74%; in the assay with TRKA, 8%. Further, the “%Inh” value in the assay with TRKB came to 0%; in the assay with TRKC it was 0%; with TRPM6, 52%; in the assay on TSSK1B, 0%.
Take `O=c1cc(N2CCOCC2)nc2n(Cc3cccc(F)c3)ccn12` [GSK2297430]: the “%Inh” value in the assay with TLK2 came to 0%; with TNIK it was 0%; in the assay on TNK1, 0%; in the assay on TNK2 it was 18%; in the assay with TNNI3K it was 0%; in the assay with TRKA, 54%. The “%Inh” value came out at 27% in the assay on TRKB, 6% with TRKC, 0% with TRPM6 and 12% with TSSK1B.
As to `Cl.Cl.Cl.Fc1ccc(-c2ncn(C3CCNCC3)c2-c2ccnc(Nc3ccccc3)n2)cc1` [SB-238039], the “%Inh” value was 13% and 0% in the assay on TLK2 (1 µM); 86% and 84% with TNIK (1 µM); 58% and 12% in the assay on TNK1 (1 µM); 0% and 10% in the assay on TNK2 (1 µM); 0% in the assay with TNNI3K; 0% in the assay on TRKA. Besides, the “%Inh” value with TRKB (1 µM) is 18% and 16%; with TRKC (1 µM), 67% and 0%; with TRPM6 (1 µM), 6% and 0%; in the assay with TSSK1B it was 0%.
`CN1c2ccc(CNc3ccc(F)cc3)cc2-c2c(cnn2C)S1(=O)=O`: the “%Inh” value with TLK2 amounted to 0%; with TNIK, 9%; in the assay on TNK1, 12%; in the assay with TNK2, 0%; with TNNI3K, 0%; in the assay on TRKA it was 0%. Moreover, the “%Inh” value in the assay with TRKB, in the assay with TRKC, in the assay with TRPM6 and with TSSK1B was 0% in each case.
With `COc1ccc(Nc2nccc(N3CCC(NC(=O)Nc4cc(C)ccc4C)C3)n2)cc1` (centres unmarked) [GSK1379741], the “%Inh” value in the assay with TLK2 is listed as 0%; in the assay on TNIK, 0%; in the assay on TNK1, 0%; with TNK2, 9%; in the assay with TNNI3K, 0%; with TRKA, 0%. Moreover, the “%Inh” value in the assay with TRKB came out at 0%; in the assay on TRKC, 22%; in the assay with TRPM6 it was 32%; in the assay on TSSK1B it was 13%.
`CCn1cnc2c(N)ncnc21` [GW345098]: the “%Inh” value with TLK2 was 0%; with TNIK, 17%; with TNK1 it was 7%; in the assay on TNK2 it was 10%; with TNNI3K, 4%; in the assay with TRKA it was 24%. The “%Inh” value is listed as 0% in the assay on TRKB, 7% with TRKC, 81% with TRPM6 and 20% in the assay on TSSK1B.
On to `Cc1nnc(-c2ccc3occ(-c4ccc(C(C)O)cc4)c3c2)o1` (centres unmarked), for which the “%Inh” value came out at 0% in the assay with TLK2; 0% with TNIK; 0% in the assay with TNK1; 0% in the assay on TNK2; 27% in the assay with TNNI3K; 0% with TRKA. Also, the “%Inh” value came to 0% in the assay on TRKB, 37% with TRKC, 0% in the assay on TRPM6 and 0% in the assay with TSSK1B.
`Cn1ccc2ncnc(Oc3ccc(NC(=O)Nc4ccncc4)c(Cl)c3)c21`: the “%Inh” value with TLK2, in the assay on TNIK, in the assay on TNK1, with TNK2, in the assay on TNNI3K and in the assay with TRKA was 0% throughout. Also, the “%Inh” value in the assay with TRKB, in the assay with TRKC, with TRPM6 and in the assay on TSSK1B was 0% in each case.
Take `Nc1nc(-c2ccc3c(N)n[nH]c3c2)cc(N2CCCC2)n1` [GSK2227430]: the “%Inh” value with TLK2, in the assay with TNIK, in the assay on TNK1, in the assay on TNK2, in the assay on TNNI3K and in the assay with TRKA was 0% throughout. Further, the “%Inh” value with TRKB, in the assay with TRKC, in the assay on TRPM6 and with TSSK1B was 0% each time.
Turning to `c1ccc(-c2n[nH]cc2-c2ccnc3ccccc23)nc1` [GW271431], the “%Inh” value is recorded as 0% in the assay on TLK2; 32% in the assay on TNIK; 10% in the assay on TNK1; 19% in the assay with TNK2; 12% in the assay on TNNI3K; 35% with TRKA. Besides, the “%Inh” value in the assay on TRKB stood at 0%; in the assay on TRKC, 0%; with TRPM6, 29%; in the assay with TSSK1B it was 11%.
Turning to `Cc1ccc(NC(=O)c2ccnc(N3CCN(C)CC3)c2)cc1-c1ccc(C(=O)NCC2CC2)cc1` [GW775604], the “%Inh” value with TLK2 is 0%; in the assay on TNIK it was 0%; in the assay with TNK1 it was 34%; with TNK2, 0%; in the assay with TNNI3K, 0%; in the assay with TRKA, 0%. For the same compound, the “%Inh” value in the assay with TRKB, with TRKC, in the assay on TRPM6 and in the assay on TSSK1B was 0% in each case.
With `c1ccc(-c2cc(-c3c[nH]nc3-c3ccccn3)ccn2)cc1` [GW576604], the “%Inh” value in the assay with TLK2 came out at 0%; with TNIK, 72%; in the assay with TNK1 it was 0%; with TNK2 it was 1%; in the assay on TNNI3K, 89%; in the assay on TRKA it was 54%. Further, the “%Inh” value was found to be 25% in the assay with TRKB, 0% in the assay on TRKC, 11% in the assay on TRPM6 and 3% in the assay on TSSK1B.
Take `C[C@@H](Oc1cc(-n2cnc3ccc(NC(=O)NC(C)(C)C)cc32)sc1C(N)=O)c1ccccc1Cl` [GSK346294]: the “%Inh” value in the assay with TLK2 was 0%; in the assay on TNIK it was 0%; in the assay on TNK1, 0%; in the assay on TNK2 it was 9%; in the assay on TNNI3K, 13%; in the assay on TRKA, 33%. The “%Inh” value in the assay with TRKB was 0%; with TRKC it was 0%; in the assay on TRPM6, 0%; in the assay on TSSK1B, 20%.
Consider `COc1cc2ncn(-c3cc(OCc4sccc4Cl)c(C(N)=O)s3)c2cc1OC` [GSK448459], for which the “%Inh” value is 0% with TLK2; 74% with TNIK; 0% in the assay on TNK1; 24% with TNK2; 0% in the assay on TNNI3K; 47% with TRKA. Further, the “%Inh” value in the assay on TRKB is reported as 25%; with TRKC, 14%; in the assay on TRPM6 it was 0%; with TSSK1B it was 1%.
For `CSc1ccc(-c2cc3ncnc(SCC(=O)O)c3s2)cc1`, the “%Inh” value in the assay on TLK2 was determined as 0%; with TNIK it was 3%; with TNK1 it was 57%; in the assay on TNK2, 14%; in the assay with TNNI3K it was 0%; with TRKA it was 0%. Also, the “%Inh” value in the assay with TRKB, with TRKC, in the assay with TRPM6 and in the assay with TSSK1B was 0% throughout.
As to `O=c1cc(N2CCOCC2)nc2n(Cc3cccc(Cl)c3Cl)c(C3CC3)nn12` [GSK2358994], the “%Inh” value with TLK2 is 0%; with TNIK, 10%; in the assay with TNK1, 0%; in the assay with TNK2, 5%; in the assay on TNNI3K, 0%; in the assay with TRKA, 1%. Besides, the “%Inh” value in the assay on TRKB, with TRKC, in the assay on TRPM6 and in the assay on TSSK1B was 0% in each case.
In the case of `Cc1nnc(-c2ccc3ncc(-c4ccc(S(C)=O)cc4)n3c2)o1` (centres unmarked), the “%Inh” value is 0% with TLK2; 0% in the assay with TNIK; 0% in the assay with TNK1; 0% with TNK2; 1% in the assay with TNNI3K; 0% in the assay on TRKA. Besides, the “%Inh” value with TRKB was determined as 0%; in the assay on TRKC it was 36%; in the assay with TRPM6 it was 6%; with TSSK1B it was 0%.
In the case of `COc1ccc(S(=O)(=O)NC2CCN(c3cc(C)nc(Nc4cccc(C#N)c4)n3)CC2)cc1.O=C(O)C(F)(F)F` [GSK1653539], the “%Inh” value was found to be 0% in the assay with TLK2; 0% with TNIK; 0% in the assay with TNK1; 8% in the assay with TNK2; 0% in the assay on TNNI3K; 7% in the assay with TRKA. The “%Inh” value in the assay on TRKB, with TRKC, in the assay with TRPM6 and with TSSK1B was 0% in each case.
As for `Fc1ccc(-c2nn3c(OCC(F)(F)F)cccc3c2-c2ccncc2)cc1` [GW514784], the “%Inh” value in the assay with TLK2 amounted to 0%; in the assay with TNIK it was 29%; with TNK1, 0%; with TNK2, 18%; with TNNI3K it was 0%; with TRKA it was 15%. Also, the “%Inh” value is given as 37% in the assay with TRKB, 25% in the assay with TRKC, 0% in the assay on TRPM6 and 0% in the assay with TSSK1B.
